In PubChem BioAssay AID624354 (Sanford-Burnham Center for Chemical Genomics, 2012):
The whole screen tested about 360,000 compounds, of which about 3,800 (1.1%) were called active. The entries come from a sample that favours actives as a whole. Values without a mark were called inactive.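 The calls were made as follows: active = compounds causing at least 50% loss of cell viability in the single-dose screen, relative to plate controls; inactive = the rest.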

Experiment: TRAIL-exposed caspase-8 expressing cell killing – NB7+C8 cells, ATPlite luminescence, TRAIL sensitizer project, primary screen (AID 624354)
Conditions: at 10 µM, hits give high values
With `Cc1oc2c(F)c(F)c(F)c(F)c2c1S(=O)(=O)Nc1cccc(C(F)(F)F)c1` the inhibition (viability loss, TRAIL sensitization) was 29.6%.
Work on `CC(=O)CSc1nnc(CSc2ncccn2)n1C1CCCCC1` yielded an inhibition (viability loss, TRAIL sensitization) of -3.63%.
`C[C@@H]1CN([C@@H](C)CO)C(=O)c2cc(NS(C)(=O)=O)ccc2O[C@@H](C)CCCCO[C@H]1CN(C)C(=O)Nc1ccc2c(c1)OCO2` gave an inhibition (viability loss, TRAIL sensitization) of -14.6%.
For `Cc1ccc(C(=O)Nc2ccc(C)c(S(=O)(=O)N(C)C)c2)s1`, the inhibition (viability loss, TRAIL sensitization) was 61.7% (active).
In the case of `CC(=O)c1sc(NC(=O)c2ccc(C)cc2)nc1C`, the inhibition (viability loss, TRAIL sensitization) is reported as 68.3% (active).
Compound `Cc1cc(C)nc(NC(=O)/C=C/c2ccc(Cl)cc2)n1` has an inhibition (viability loss, TRAIL sensitization) of 2.95%.
`CC(C)Oc1ccc(/C=C(\NC(=O)/C=C/c2ccco2)C(=O)NCCc2nc3ccccc3[nH]2)cc1` showed an inhibition (viability loss, TRAIL sensitization) of -11.3%.
In the case of `CN(C)N=Nc1ccc2nc[nH]c2c1`, the inhibition (viability loss, TRAIL sensitization) is reported as -7.76%.
In the case of `O=[N+]([O-])c1cc(Br)c(O)c(/C=N/Nc2nc3ccccc3s2)c1`, the inhibition (viability loss, TRAIL sensitization) is reported as 51.2% (active).
`O=C(O)c1ccc(N/N=C/c2ccc3ncccc3c2)cc1` gave an inhibition (viability loss, TRAIL sensitization) of 18.4%.
For `Cc1ccc(C(C)C)c(OCCSc2nc3ccccc3n2CC(=O)O)c1`, the inhibition (viability loss, TRAIL sensitization) was -6.21%.
With `CCOc1ccc2nc(N3CCCN(C(=O)Nc4ccccc4C)CC3)c(C#N)cc2c1` the inhibition (viability loss, TRAIL sensitization) was 4.35%.
Work on `O=[N+]([O-])c1ccc2oc(-c3cccc(O)c3)nc2c1` yielded an inhibition (viability loss, TRAIL sensitization) of 24.5%.
For `COC(C(=O)Nc1ccc(S(=O)(=O)Nc2ccc(C)c(C)c2)cc1)c1ccccc1` (configuration not stated), the inhibition (viability loss, TRAIL sensitization) was 5.37%.
`COc1ccc2c(c1)CCCO[C@]21O[C@H](CCO)C[C@H](O)[C@H]1O` gave an inhibition (viability loss, TRAIL sensitization) of 2.33%.
Compound `CC1CCCC(NC(=O)c2cc(-c3ccncc3)nc3ccccc23)C1C` (configuration not stated) has an inhibition (viability loss, TRAIL sensitization) of 11.9%.
Compound `Cc1ccc(C(=O)NC(C)C(c2cccs2)N2CCOCC2)cc1C` (configuration not stated) has an inhibition (viability loss, TRAIL sensitization) of -23.4%.
`O=C(Nc1cccc(F)c1)N1C2CCC1CC(O)(c1cccnc1)C2` (configuration not stated) gave an inhibition (viability loss, TRAIL sensitization) of -0.997%.
Compound `Cc1occc1C(=O)N/N=C/c1ccc(-c2cccc([N+](=O)[O-])c2)o1` has an inhibition (viability loss, TRAIL sensitization) of -8.06%.
Work on `Cc1cnc(NC(=O)Cn2cnc3c2c(=O)n(C)c(=O)n3C)s1` yielded an inhibition (viability loss, TRAIL sensitization) of -2.16%.
In the case of `COc1ccc(NC(=O)/C(Cl)=C(/Cl)S(=O)Cc2ccc(C)cc2)cn1` (configuration not stated), the inhibition (viability loss, TRAIL sensitization) is reported as 95.5% (active).
`CCCCN(C(=O)C1=NN(c2cc(C)ccc2C)C(=O)CC1)c1c(N)n(CCC)c(=O)[nH]c1=O` gave an inhibition (viability loss, TRAIL sensitization) of -7.09%.
With `CCOC(=O)/C(=C\c1ccc([N+](=O)[O-])cc1)C(=O)c1cc(C(C)=O)c(Nc2ccccc2)s1` the inhibition (viability loss, TRAIL sensitization) was 85.2% (active).
In the case of `COc1ccc(NS(=O)(=O)c2ccc(C)c(C(=O)N(C)Cc3ccc(OC)cc3OC)c2)cc1`, the inhibition (viability loss, TRAIL sensitization) is reported as 17.8%.
With `COc1cc(C=O)ccc1Oc1nnnn1-c1ccccc1` the inhibition (viability loss, TRAIL sensitization) was 9.4%.
With `O=C(N/N=C/C=C/c1ccco1)c1cccs1` the inhibition (viability loss, TRAIL sensitization) was -0.972%.
Work on `CCOC(=O)c1c(Cc2ccc(Cl)cc2)c[nH]c1C` yielded an inhibition (viability loss, TRAIL sensitization) of -5.16%.
With `O=C(NNC(=O)c1ccccc1O)c1ccccc1O` the inhibition (viability loss, TRAIL sensitization) was 59.8% (active).
Compound `Cc1ccccc1S(=O)(=O)NC(=O)C1(C)CCN1C(=O)C1(c2ccc(Cl)cc2)CC1` (configuration not stated) has an inhibition (viability loss, TRAIL sensitization) of -8.57%.
Work on `COc1cccc2cc(/C(C)=N/NC(=O)c3ccco3)oc12` yielded an inhibition (viability loss, TRAIL sensitization) of 4.04%.
In the case of `Cc1ccc(-c2ccnc3[nH]n(-c4ccccc4)c(=O)c23)cc1`, the inhibition (viability loss, TRAIL sensitization) is reported as -11.3%.
Work on `O=C(Nc1ccc2c(c1)OCCO2)C(C1CC1)N1CCC(Cc2ccccc2)CC1` (configuration not stated) yielded an inhibition (viability loss, TRAIL sensitization) of 1.75%.
With `O=C(COC(=O)/C=C/c1ccc(OC(F)F)cc1)NC1CCCCC1` the inhibition (viability loss, TRAIL sensitization) was -8.42%.
With `CCOC(=O)C1CCCN(C(=O)c2sc3nc(C)nc(N4CCOCC4)c3c2C)C1` (configuration not stated) the inhibition (viability loss, TRAIL sensitization) was 15.8%.
In the case of `CSCc1ccc(C(=O)Nc2cc(C)cc(C)c2)cc1`, the inhibition (viability loss, TRAIL sensitization) is reported as 66.6% (active).
`COc1cc(C)c(CN2CCN(C(=O)CCC(=O)c3ccc(C)s3)CC2)cc1OC` gave an inhibition (viability loss, TRAIL sensitization) of 16.8%.
For `CCCCc1nc(NCCN)c(C#N)c2c1CSC(C)(C)C2`, the inhibition (viability loss, TRAIL sensitization) was 57.7% (active).
For `COc1ccc2nc(-c3ccccn3)ccc2c1`, the inhibition (viability loss, TRAIL sensitization) was 80.3% (active).
`Cc1ccccc1C(=O)NNC(=O)CN1C(=O)c2ccccc2C1=O` gave an inhibition (viability loss, TRAIL sensitization) of -2.34%.
Work on `COC(=O)c1ccc(OC(=O)c2cnccn2)cc1` yielded an inhibition (viability loss, TRAIL sensitization) of 6.75%.
`COc1ccc(Br)cc1CN(C)C(=O)C1CC(=O)N(C2CCCC2)C1` (configuration not stated) showed an inhibition (viability loss, TRAIL sensitization) of -13.6%.
With `CN(C)C(=O)CCc1ccc2c3c([nH]c2c1)[C@]1(CCc2ccccc2)[C@@H](C(=O)N2CCCCC2)C[C@H](CC(=O)NCCC2=CCCCC2)C(=O)N1CC3` the inhibition (viability loss, TRAIL sensitization) was 13.2%.
Work on `Cn1c(=O)c2c(ncn2CC(COCc2ccccc2Cl)OCc2ccccc2Cl)n(C)c1=O` (configuration not stated) yielded an inhibition (viability loss, TRAIL sensitization) of -6.46%.
`COc1ccc(/C=N/N=C/c2c[nH]c(=O)c(C#N)c2Nc2ccccc2)cc1` gave an inhibition (viability loss, TRAIL sensitization) of 19.4%.
`CC1(C(=O)O)CCC(C(=O)Nc2ccc(Cl)c(Cl)c2)C1(C)C` (configuration not stated) gave an inhibition (viability loss, TRAIL sensitization) of -2.64%.
`Cc1cccc(CC2(O)C(=O)Nc3ccccc32)n1` (configuration not stated) gave an inhibition (viability loss, TRAIL sensitization) of -8.54%.
For `COCCn1c(SCC(=O)c2[nH]c(C)c(C(C)=O)c2C)nc2ccccc2c1=O`, the inhibition (viability loss, TRAIL sensitization) was -10%.
